Entries with a potency or affinity are not part of this list. Inconclusive results are not listed. Activity calls are given as the source filed them.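 Rule for the calls: active = compounds lowering the FRET ratio whose fitted half-maximal concentration is at most twice their top tested dose; inconclusive = flat partial drop between 30 and 70 percent, or bad fit; inactive = the rest.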
These compounds were tested against Voltage-dependent L-type calcium channel subunit alpha-1D (Homo sapiens) (UniProt Q01668) (assay: inhibitors of CaV1.3 ICDI-IQ binding, dose response, cell-based, HEK293, YFP-IQ/CFP-ICDI FRET, cherry-picks (AID 1053205;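 note: 0% = median of neutral control wells and -100% = median of positive control wells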)). Settings: HEK293 YFP-IQ/CFP-ICDI FRET ratio, 10 min; series mostly up to 35 µM; FRET change, negative = inhibition: at the top concentration.
Sequence of Voltage-dependent L-type calcium channel subunit alpha-1D (Homo sapiens) (Q01668 whole entry, looked up): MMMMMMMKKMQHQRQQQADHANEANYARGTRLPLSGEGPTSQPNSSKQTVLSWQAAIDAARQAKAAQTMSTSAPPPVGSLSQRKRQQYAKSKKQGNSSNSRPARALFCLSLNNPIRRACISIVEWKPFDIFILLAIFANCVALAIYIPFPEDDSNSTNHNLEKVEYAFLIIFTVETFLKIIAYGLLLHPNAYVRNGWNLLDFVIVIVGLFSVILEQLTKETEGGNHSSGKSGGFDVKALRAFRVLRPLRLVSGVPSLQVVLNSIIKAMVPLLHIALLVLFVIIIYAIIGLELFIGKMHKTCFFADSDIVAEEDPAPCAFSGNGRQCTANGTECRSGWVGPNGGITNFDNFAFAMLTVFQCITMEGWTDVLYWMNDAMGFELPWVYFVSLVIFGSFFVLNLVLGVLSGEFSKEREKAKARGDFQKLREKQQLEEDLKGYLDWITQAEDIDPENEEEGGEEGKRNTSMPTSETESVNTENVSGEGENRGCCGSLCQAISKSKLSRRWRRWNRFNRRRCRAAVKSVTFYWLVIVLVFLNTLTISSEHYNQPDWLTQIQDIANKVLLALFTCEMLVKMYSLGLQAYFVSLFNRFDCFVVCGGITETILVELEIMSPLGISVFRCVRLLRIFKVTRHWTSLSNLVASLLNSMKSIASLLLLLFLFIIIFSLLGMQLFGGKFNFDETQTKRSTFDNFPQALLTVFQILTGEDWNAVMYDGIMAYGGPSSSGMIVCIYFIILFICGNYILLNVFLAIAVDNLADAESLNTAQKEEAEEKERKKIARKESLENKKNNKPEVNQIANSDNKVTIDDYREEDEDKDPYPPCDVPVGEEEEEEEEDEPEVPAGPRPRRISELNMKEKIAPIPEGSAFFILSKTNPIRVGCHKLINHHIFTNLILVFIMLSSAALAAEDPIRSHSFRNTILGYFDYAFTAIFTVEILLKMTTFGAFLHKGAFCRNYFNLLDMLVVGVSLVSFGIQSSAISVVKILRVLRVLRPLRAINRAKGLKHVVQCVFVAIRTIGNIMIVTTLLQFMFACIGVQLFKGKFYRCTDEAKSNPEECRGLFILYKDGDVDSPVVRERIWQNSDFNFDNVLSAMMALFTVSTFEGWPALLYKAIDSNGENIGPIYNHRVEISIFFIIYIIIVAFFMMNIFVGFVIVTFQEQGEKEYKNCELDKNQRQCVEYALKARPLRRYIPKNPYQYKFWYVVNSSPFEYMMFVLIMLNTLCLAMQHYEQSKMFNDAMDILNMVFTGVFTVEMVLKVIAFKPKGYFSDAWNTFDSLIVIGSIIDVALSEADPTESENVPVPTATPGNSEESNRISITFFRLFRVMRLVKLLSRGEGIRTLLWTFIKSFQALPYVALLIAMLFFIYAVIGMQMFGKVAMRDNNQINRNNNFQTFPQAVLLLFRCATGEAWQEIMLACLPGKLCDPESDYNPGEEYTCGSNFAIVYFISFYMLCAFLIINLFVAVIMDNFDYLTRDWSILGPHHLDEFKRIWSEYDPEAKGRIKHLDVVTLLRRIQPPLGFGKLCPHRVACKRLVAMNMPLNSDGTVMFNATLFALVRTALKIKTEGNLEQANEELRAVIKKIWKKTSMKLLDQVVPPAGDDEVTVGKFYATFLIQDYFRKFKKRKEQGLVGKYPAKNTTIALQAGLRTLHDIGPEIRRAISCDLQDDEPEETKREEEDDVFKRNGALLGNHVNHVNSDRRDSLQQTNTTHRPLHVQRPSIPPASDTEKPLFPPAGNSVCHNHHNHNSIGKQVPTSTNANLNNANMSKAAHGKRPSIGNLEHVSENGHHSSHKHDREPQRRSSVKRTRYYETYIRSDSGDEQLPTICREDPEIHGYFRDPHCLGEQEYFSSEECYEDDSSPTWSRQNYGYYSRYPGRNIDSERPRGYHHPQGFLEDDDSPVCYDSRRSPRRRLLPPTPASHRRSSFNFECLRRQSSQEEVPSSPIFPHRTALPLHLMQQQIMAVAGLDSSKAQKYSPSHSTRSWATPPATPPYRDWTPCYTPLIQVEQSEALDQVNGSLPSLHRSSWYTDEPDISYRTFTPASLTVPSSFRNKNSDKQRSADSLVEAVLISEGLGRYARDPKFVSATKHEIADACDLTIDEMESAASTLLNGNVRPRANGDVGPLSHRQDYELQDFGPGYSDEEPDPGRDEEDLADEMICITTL

FRET change, negative = inhibition, inactive:
O=C(Cn1ccc([N+](=O)[O-])n1)N1CCCCCC1 3.68%
Cc1cc2cc(CNC(=O)c3ccco3)ccc2n1C 152%
CCC(=O)N1C(C(=O)NCc2ccc(OC)cc2)CSC1c1ccc(OC)cc1 (centres undefined) -1.99%
S=C(NCC1CCCO1)N1CCN(Cc2ccccc2Cl)CC1 (centres undefined) -9.6%
CSc1ccc(Cn2c(C)c(C(=O)NCCC#N)sc2=O)cc1 2.75%
COc1ccc(CCN=C(N)NS(=O)(=O)c2ccc(F)cc2)cc1 13.4%
COCCNC(=S)N/N=C/c1ccc(-c2ccc([N+](=O)[O-])cc2)o1 399%
O=C(O)c1cccc(NC(=O)c2cn(-c3ccccc3)nc2-c2cccc(Br)c2)c1 -4.92%
Cc1ccc(S(=O)(=O)Nc2ccc(Nc3ccccc3)cc2)cc1 14.1%
CCCOc1ccc(NC(=O)c2c(-c3ccccc3)noc2C)cc1 8.7%
O=c1oc2cc(O)ccc2cc1-c1nc2ccccc2o1 385%
COc1ccc(C2CC(c3cccs3)=NN2c2nc(C)c(C(C)=O)s2)cc1OC (centres undefined) 473%
CC(C)c1ccc(/C=C2\Oc3c(ccc(O)c3CN3CCN(C)CC3)C2=O)cc1 470%
c1ccc(-c2cn3nc4c(nc3n2)CCCC4)cc1 478%
CC(=O)Oc1ccc(C(=O)Nc2cc(C)on2)cc1 58.3%
CC(=O)NNc1cc(N2CCOCC2)nc(N2CCOCC2)n1 10.7%
O=c1[nH]c(=O)c2nc(-c3ccc(Cl)cc3)cnc2[nH]1 201%
O=C(NS(=O)(=O)c1ccc(Cl)s1)c1ccccc1 74.7%
Cc1cc(CNC(=O)c2ccc3c(c2)OCO3)c2ccccc2n1 -0.037%
